The structures appear in SMILES notation. Records with an inconclusive call do not appear. Unmarked numbers belong to inactive results. Calls of active or inactive are those of the source. The call rests on the fitted dose curve; in most records, active means well fitted cell-killing curve with a large enough effect; inconclusive means small, poorly fitted or top-dose-only effect; inactive means flat fitted curve, though single readings scatter.
On the % scale 0 is the no-effect control and ±100 the full control effect; potency means the concentration at half of the fitted maximal effect.

The experiment is described as follows: Panc-1005 Cancer Cell Toxicity qHTS against the NCATS CANVASS Library (AID 1347349). Further: nearly all actives have a fitted effect of over 60% in size. The note with it: Panc-1005 viability, CellTiter-Glo luminescence, 72 h; series mostly up to 38.3 µM; activity change, negative = cytotoxicity: at the top concentration. The source says:
Natural products and their derivatives continue to be wellsprings of nascent therapeutic potential. However, many laboratories have limited resources for biological evaluation, leaving their previously isolated or synthesized compounds largely or completely untested. To address this issue, the Canvass library of natural products was assembled (https://tripod.nih.gov/canvass), in collaboration with academic and industry researchers, for quantitative high-throughput screening (qHTS) across a diverse set of cell-based and biochemical assays. The pure (>85% purity by liquid chromatography/mass spectrometry [LC/MS]) Canvass library of 346 natural products were submitted by 45 academic laboratories and companies around the world. We collected pure natural products to circumvent deconvolution and structure elucidation due to time and resource limitations. The library was formatted into 1536-well plates and evaluated in 50 qHTS (in an 11-pnt concentration series) bioassays with broad scope of disease-relevant mechanisms. The resulting data set from 50 different assays was then systematically analyzed to identify overall trends and specific natural products with interesting biological activities. Reported herein are the results of each individual qHTS and their corresponding assay protocol. National Center for Advancing Translational Sciences (NCATS), Rockville, MD National Institute of Health (NIH), Bethesda, Maryland
Cancer Cell Toxicity protocol for cell lines COV-362, OV-KATE, OV-SAHO, UWB1.289, UWB1.289-WTBRCA1, HEK-293, HPAF-II, Panc-1005, SW1088, or U-118MG. 1. In a 1536 well, white solid bottom tissue culture plates (Corning 7494), corresponding cells (COV-362, OV-KATE, OV-SAHO, UWB1.289, UWB1.289-WTBRCA1, HEK-293, HPAF-II, Panc-1005, SW1088, or U-118MG) were dispensed in each well at a final concentration of 1000 cells / well (6uL volume) using the Multidrop Combi (Thermo Fisher Scientific) dispenser. 2. The plates were incubated for 4 hours at 37 degrees C/5% CO2/95% Rh. 3. Compounds were pin transferred (~23nL volume) via Wako Pin-tool (Wako Automation, Richmond VA) equipped with a 1536 pin head. The assay plates were treated with compounds in an 11-pnt concentration series with a final concentration range of […] to 85uM. 4. Bortezomib was used as a single dose control (0.5mM column 4, rows 1 - 32) at a final concentration of 1.9uM and as a 16pnt titration (1mM; 1:2 dilution; 16-points; n = 2; column 3, rows 1 - 32) with final concentration range of 0.1nM - 3.8uM. 5. The assay plates were incubated for 72 hours at 37 degrees C/5% CO2/95% Rh. 6. 3uL CellTiter-Glo detection reagent was then added to the plates (columns 2 - 48, rows 1 - 32) and incubated at room temperature for additional 15min. 7. Luminescence signal was acquired via the ViewLux plate reader (PerkinElmer) using a clear filter, 2 second exposure and 2x binning settings.
In general terms: qHTS replaces the single test concentration by a dilution series.
In the case of `CO[C@@H](/C=C/CC/C=C/C(=O)O)[C@@H](O)[C@H](C)/C=C(\C)[C@@H](O)[C@H](C)C(=O)CCCC1CC(=O)NC(=O)C1`, the “activity change, negative = cytotoxicity” value was -3.13%.
Still for that read-out and setting: the result for `CC(=O)N[C@H]1CCN2CCC[C@H]12` reads -7.42% [at 85.4 µM]; that for `CC=C1CN(C=O)[C@H]2C[C@@H]1[C@@H](C(=O)OC)[C@@]13CCOC21Nc1ccccc13` (some centres undefined), -5.53%; that for `CNCCc1c[nH]c2ccccc12`, -4.85%.
In the case of `C[C@]12CC(O)C3[C@@H](CCC4C[C@@H](O)CC[C@@]43CO)[C@@]1(O)CCC2C1=CC(=O)OC1` (some centres undefined), the “activity change, negative = cytotoxicity” value was 2.03%.
On to `CN1C(=O)[C@]23CC4C(C)(C)[C@@]5(C[C@@]41CN2CC[C@@]3(C)O)C(=O)Nc1c5ccc2c1OC=CC(C)(C)O2` (some centres undefined), for which the “activity change, negative = cytotoxicity” value was -15%.
Same read-out and setting: with `CO[C@H](c1ccccc1)[C@H]1NC(=O)C(C)NC(=O)C(C[C@@H](C)CO)N(C)C(=O)[C@@H](C(O)c2cn(C(C)(C)C3CO3)c3ccccc23)NC(=O)C(C(C)C=C(C)C)NC(=O)C(CC(C)C)N(C)C(=O)C(C(C)C)NC1=O` (some centres undefined) the figure was -10.1% [at 22.9 µM].
Still for that read-out and setting: with `CCN1C[C@]2(C)CC[C@H](O)[C@]34C1C(C[C@H]23)[C@@]12CC[C@H](CC14)[C@](O)(COC(=O)c1ccc(OC)c(OC)c1)[C@H]2O` (some centres undefined) the figure was -21.7%; with `CC1=CC2CC[C@@H]3[C@@H](C)C[C@H](C)[C@@H](C1)N23` (some centres undefined), 9.92%.
`C[C@@H]1CC[C@@H](c2ccoc2)N2C[C@@]3(CC[C@@H]12)CS[C@@]1(CC[C@H]2[C@H](C)CC[C@@H](c4ccoc4)N2[C@@H]1O)C3`: the Potency is 5.3 µM (active).
Regarding `NCCc1ccccc1`, the “activity change, negative = cytotoxicity” value was 6.12%.
The same measure, in the same setting: with `C/C=C1/CN2CC[C@]34C(=Nc5ccccc53)[C@@H]2C[C@@H]1[C@H]4C(=O)OC` the figure was 1.42% [at 76 µM].
Same read-out and setting: with `c1ccc2c3c([nH]c2c1)CNCC3` the figure was -24.9%; with `CCC[C@H]1CC[C@H]2[C@H](C)CCC[C@H]2N1`, -12.9%; with `CC[N@@+]1([O-])C[C@]2(C)CC[C@@H](O)[C@@]34C5C[C@H]6CC[C@@]5(C(C[C@H]23)C41)[C@H](O)[C@@]6(O)CO` (some centres undefined), 1.28%.
As to `CCN1C[C@]2(C)CC[C@@H](O)[C@]34C1[C@H](C[C@H]23)C12CCC(CC14)[C@](O)(CO)[C@H]2O` (some centres undefined), the “activity change, negative = cytotoxicity” value is -3.66%.
On to `CC1=CC(=O)C2=C(C)C[C@H](O)[C@@H]3[C@H](OC(=O)[C@@H]3C)[C@@H]12`, for which the “activity change, negative = cytotoxicity” value was -3.44%.
With `COC(=O)C1=C2Nc3ccccc3[C@@]23CCN2CC(C(C)=O)C1C[C@H]23` (some centres undefined), the “activity change, negative = cytotoxicity” value is -6.64%.
Same read-out and setting: the result for `CCCC[C@@H]1CC[C@H]2CCCC(CCC)N12` (some centres undefined) reads -7.29%.
In the case of `COc1ccc2c(c1)[nH]c1c(C)nccc12`, the Potency is 30.6 µM (active).
For `CN(C)Cc1c[nH]c2ccccc12`, the “activity change, negative = cytotoxicity” value was 2.94%.
In the case of `CNCCc1ccccc1`, the “activity change, negative = cytotoxicity” value is 10%.
As for `CCCCC[C@@H]1OC(=O)[C@@H](C)N(C)C(=O)[C@H](CCCCC)OC(=O)C(C)N(C)C(=O)[C@H](CCCCC)OC(=O)[C@@H](C)N(C)C(=O)[C@H](CCCCC)OC(=O)C(C)N(C)C1=O` (some centres undefined), the Potency is 8.41 µM (active).
`COc1ccc(C23Oc4cc(OC)cc(OC)c4[C@](O)([C@H](c4ccccc4)C2C(=O)NCCCCNC(=O)c2ccccc2)[C@@H]3O)cc1` (some centres undefined): the “activity change, negative = cytotoxicity” value was -5.01%.
As to `CCC(=O)CCCCC[C@@H]1NC(=O)[C@H]2CCCCN2C(=O)[C@H]([C@@H](C)CC)NC(=O)[C@H](Cc2cn(OC)c3ccccc23)NC1=O`, the Potency is 0.668 µM (active).
Same read-out and setting: with `O=C(c1ccccc1O)c1[nH]c(Cl)c(Cl)c1-n1c(C(=O)c2ccccc2O)cc(Cl)c1Cl` the figure was 2.11 µM (active).
Consider `CC[C@@H]1CN2CC[C@@]3(O)C(=Nc4cccc(OC)c43)[C@@H]2C[C@@H]1/C(=C\OC)C(=O)OC`, for which the “activity change, negative = cytotoxicity” value is -0.71%.
On the same count and under the same terms, the result for `CO[C@@H](/C=C/CC/C=C/C(=O)O)[C@@H](O)[C@H](C)[C@@H](O)/C(C)=C/[C@H](C)C(=O)CCCC1CC(=O)NC(=O)C1` reads 5.01%.
Same read-out and setting: with `CNCCc1ccc(O)cc1` the figure was -1.97%.

For the origin of these results see PubChem BioAssay (NCATS).
